Records with an inconclusive call do not appear. The source made the active and inactive calls. How the source made its calls, unless noted: active means hit-call score of the fitted dose curve at least 0.9, where 1 is the maximum; inactive means score below 0.9.

In general, AC50 refers to the concentration giving half of the maximal activity seen.

Assay [1] has as its target Glucocorticoid receptor (Homo sapiens) (UniProt P04150). Nature of the assay: ATG_GR_TRANS: Attagene TRANS-FACTORIAL HepG2 Assay for human Glucocorticoid Receptor (GR) (AID 2282978; active means hit-call score of the fitted dose curve at least 0.9, where 1 is the maximum;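 further: activators score as hits since higher reporter transcript over DMSO is fitted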). To be noted: HepG2 Attagene TRANS GR reporter, mRNA transcription. In a few lines: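 Fluorescent capillary-electrophoresis quantitation of reporter mRNA is the readout, taken 24 h after dosing human HepG2 cells carrying transiently transfected GAL4-UAS reporter units activated by chimeric NR-GAL4 fusions; activity scored as induction over DMSO.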

Assay [2] addresses Bile acid receptor (Homo sapiens) (UniProt Q96RI1). Nature of the assay: ATG_FXR_TRANS: Attagene TRANS-FACTORIAL HepG2 Assay for Farnesoid X Receptor (FXR) (AID 2282979; active means hit-call score of the fitted dose curve at least 0.9, where 1 is the maximum;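 further: hits raise reporter mRNA above DMSO so AC50 marks FXR activation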). The note with it: HepG2 Attagene TRANS FXR-GAL4 reporter transcription. The procedure, abridged: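 Chimeric FXR-GAL4 activity in transiently transfected human HepG2 liver cells is scored as induction of reporter mRNA after 24 h of dosing. Detection uses RT-PCR with fluorescent labelling and capillary electrophoresis, with DMSO serving as baseline.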

A short description of assay [3]: ATG_M_32_TRANS: Attagene TRANS-FACTORIAL HepG2 Assay for M32 Transcription Factor (Internal Marker) (AID 2282984; active means hit-call score of the fitted dose curve at least 0.9, where 1 is the maximum). The note with it: HepG2 Attagene TRANS M32 internal marker reporter. The procedure, abridged:
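HepG2 cells transiently transfected with multiple GAL4-UAS reporter transcription units, dosed for 24 hours; reporter mRNA quantified by RT-PCR, 6-FAM primer extension, HpaI digestion and capillary electrophoresis. Gain-of-signal fitted versus DMSO baseline; internal background-control marker.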

Assay [4] deals with Nuclear receptor subfamily 4 group A member 2 (Homo sapiens) (UniProt P43354). Briefly: ATG_NURR1_TRANS: Attagene TRANS-FACTORIAL HepG2 Assay for human Nuclear Receptor Related Protein 1 (NURR1) (AID 2282985; active means hit-call score of the fitted dose curve at least 0.9, where 1 is the maximum). To be noted: HepG2 Attagene TRANS reporter, mRNA readout. In a few lines: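 HepG2 cells transiently transfected with GAL4-UAS reporter units and chimeric NR-Gal4 constructs; chemical exposure 24 h. Reporter mRNA quantified by RT-PCR, fluorescent labelling and capillary electrophoresis; gain of signal fitted relative to DMSO baseline.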

Assay [5] concerns the target Transcriptional activator Myb (Homo sapiens) (UniProt P10242). Nature of the assay: ATG_Myb_CIS: Attagene CIS-FACTORIAL HepG2 Assay for human Myeloblastosis (Myb) Proto-Oncogene Transcription Factor (AID 2282986). To be noted: HepG2 Attagene CIS-FACTORIAL Myb reporter transcription; actives raise or lower the signal. In a few lines:
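Reporter transcript levels, quantified by fluorescent RT-PCR and capillary electrophoresis, serve as the read-out. Transfected HepG2 cells carrying cis-promoter reporter units are dosed for 24 hours, and curves are fitted bidirectionally against DMSO controls.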

The target in assay [6] is Nuclear respiratory factor 1 (Homo sapiens) (UniProt Q16656). Nature of the assay: ATG_NRF1_CIS: Attagene CIS-FACTORIAL HepG2 Assay for human Nuclear Respiratory Factor 1 (NRF1) Orphan Gene (AID 2282987). The note with it: HepG2 NRF1 cis-element reporter, Attagene multiplex; actives raise or lower the signal. The procedure, abridged: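 Multiplexed cis-reporter assay, HepG2 cells, 24 h treatment. Total RNA → oligo(dT) RT → PCR with reporter-specific primers → 6-FAM primer extension → HpaI cut → CE. Bidirectional fit vs DMSO.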
Chain of Nuclear respiratory factor 1 (Homo sapiens) (Q16656 whole entry, looked up): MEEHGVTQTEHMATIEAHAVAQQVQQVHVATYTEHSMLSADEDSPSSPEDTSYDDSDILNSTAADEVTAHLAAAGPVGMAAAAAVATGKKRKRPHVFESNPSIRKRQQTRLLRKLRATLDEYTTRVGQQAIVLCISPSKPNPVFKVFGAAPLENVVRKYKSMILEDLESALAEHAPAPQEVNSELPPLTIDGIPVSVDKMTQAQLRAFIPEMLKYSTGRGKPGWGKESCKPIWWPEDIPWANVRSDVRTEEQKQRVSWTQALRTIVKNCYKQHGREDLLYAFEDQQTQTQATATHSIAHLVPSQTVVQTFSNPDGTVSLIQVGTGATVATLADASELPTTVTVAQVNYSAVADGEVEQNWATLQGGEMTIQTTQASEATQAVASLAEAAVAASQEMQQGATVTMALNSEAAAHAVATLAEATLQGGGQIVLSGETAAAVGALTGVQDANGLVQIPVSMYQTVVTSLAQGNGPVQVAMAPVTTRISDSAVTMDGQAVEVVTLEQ

A short description of assay [7]: ATG_NFI_CIS: Attagene CIS-FACTORIAL HepG2 Assay for human Nuclear Factor I (NFI) (AID 2282989). The note with it: HepG2 cis-regulatory reporter, NFI response element transcription; actives raise or lower the signal. In a few lines: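 Transfected HepG2 liver cells, exposed 24 h, supplied total RNA for oligo(dT) reverse transcription and reporter-specific PCR. Labelled, HpaI-cut fragments were sized by capillary electrophoresis; DMSO set the baseline for bidirectional fitting.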

The target of assay [8] is Myc proto-oncogene protein (Homo sapiens) (UniProt P01106). Briefly: ATG_Myc_CIS: Attagene CIS-FACTORIAL HepG2 Assay for human Myelocytomatosis (Myc) Proto-Oncogene Transcription Factor (AID 2282990). To be noted: HepG2, Attagene cis-reporter transcription factor activity; actives raise or lower the signal. The procedure, abridged:
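Multiplexed cis-reporter transcription in HepG2 cells after 24 h chemical treatment. Reporter mRNA measured by RT-PCR and capillary electrophoresis fluorescence; activity fitted bidirectionally against DMSO control.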

Assay [9] in a line: ATG_Oct_MLP_CIS: Attagene CIS-FACTORIAL HepG2 Assay for human Octamer-Binding Transcription Factor (Oct) (AID 2282993). The note with it: HepG2 Attagene cis-factorial Oct reporter, mRNA; actives raise or lower the signal. The procedure, abridged: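 Using HepG2 cells bearing transfected cis-reporter constructs, mRNA induction was read after 24 h by fluorescent RT-PCR and capillary electrophoresis, with DMSO defining baseline for gain- or loss-of-signal fits.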

Assay [10] concerns the target Cellular tumor antigen p53 (Homo sapiens) (UniProt P04637). Nature of the assay: ATG_p53_CIS: Attagene CIS-FACTORIAL HepG2 Assay for human p53 Transcription Factor (AID 2282994). To be noted: HepG2 p53 cis-element reporter, Attagene mRNA; actives raise or lower the signal. The procedure, abridged:
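Using HepG2 hepatoma cells carrying cis-acting multiplexed reporters, mRNA induction is detected after a 24 h exposure. Gain- and loss-of-signal responses are fitted relative to DMSO-treated cells.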

Assay [11] can be described thus: ATG_NF_kB_CIS: Attagene CIS-FACTORIAL HepG2 Assay for human Nuclear Factor Kappa B (NF-kB) (AID 2282991). To be noted: HepG2 Attagene cis-factorial NF-kB reporter mRNA; actives raise or lower the signal. In a few lines:
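Transient MRTU transfection of human HepG2 liver cells → 24 h chemical exposure → total RNA, oligo(dT) RT → PCR, 6-FAM primer extension, HpaI digest 2 h 37 C → CE fragment analysis. Bidirectional fitting, DMSO negative control.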

Assay [12] in a line: ATG_NRF2_ARE_CIS: Attagene CIS-FACTORIAL HepG2 Assay for human Nuclear Factor Erythroid 2 Related Factor 2 (NFR2) response to Antioxidant Response Elements (ARE) (AID 2282992). The note with it: HepG2 Attagene ARE/NRF2 reporter, transcription factor activity; actives raise or lower the signal. In a few lines:
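Cis-factorial assay: transfected HepG2 reporter library, 24 h dosing, mRNA readout via RT-PCR/CE; DMSO-referenced bidirectional analysis.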

In assay [13] the target is Oxysterols receptor LXR-alpha (Homo sapiens) (UniProt Q13133). Nature of the assay: ATG_LXRa_TRANS: Attagene TRANS-FACTORIAL HepG2 Assay for human Liver X Receptor alpha (LXRa) (AID 2282980; active means hit-call score of the fitted dose curve at least 0.9, where 1 is the maximum). To be noted: HepG2 Attagene TRANS reporter, LXRa transactivation. The procedure, abridged: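 Transient HepG2 transfectants, 24 h dosing, RT-PCR/CE mRNA reporter quantitation; gain-of-signal vs DMSO.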
Chain of Oxysterols receptor LXR-alpha (Homo sapiens) (Q13133 whole entry, looked up): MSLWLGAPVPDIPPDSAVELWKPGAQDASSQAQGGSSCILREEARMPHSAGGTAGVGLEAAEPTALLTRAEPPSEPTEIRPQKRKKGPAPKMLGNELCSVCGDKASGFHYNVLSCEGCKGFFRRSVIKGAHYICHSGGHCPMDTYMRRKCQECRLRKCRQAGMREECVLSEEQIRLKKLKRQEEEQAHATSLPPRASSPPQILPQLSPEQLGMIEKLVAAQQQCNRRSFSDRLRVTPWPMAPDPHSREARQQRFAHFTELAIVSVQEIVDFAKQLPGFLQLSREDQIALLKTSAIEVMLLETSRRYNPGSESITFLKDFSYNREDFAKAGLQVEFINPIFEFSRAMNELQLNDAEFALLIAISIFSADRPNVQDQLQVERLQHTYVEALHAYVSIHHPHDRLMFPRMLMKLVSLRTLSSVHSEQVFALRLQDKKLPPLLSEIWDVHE

Assay [14] concerns the target Oxysterols receptor LXR-beta (Homo sapiens) (UniProt P55055). Nature of the assay: ATG_LXRb_TRANS: Attagene TRANS-FACTORIAL HepG2 Assay for human Liver X Receptor beta (LXRb) (AID 2282981; active means hit-call score of the fitted dose curve at least 0.9, where 1 is the maximum). The note with it: HepG2 Attagene TRANS GAL4-LXRb reporter, mRNA. In a few lines:
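HepG2 cells transiently transfected with multiple reporter transcription units carrying chimeric NR-Gal4 proteins acting on GAL4-UAS reporters; compound exposure 24 h. Reporter mRNA quantified by RT-PCR, 6-FAM labelling, HpaI digestion and capillary electrophoresis; gain of signal versus DMSO.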

The target of assay [15] is Hepatocyte nuclear factor 4-alpha (Homo sapiens) (UniProt P41235). Nature of the assay: ATG_HNF4a_TRANS: Attagene TRANS-FACTORIAL HepG2 Assay for human Hepatocyte Nuclear Factor 4 alpha (HNF4a) (AID 2282982; active means hit-call score of the fitted dose curve at least 0.9, where 1 is the maximum). The note with it: HepG2 HNF4a transactivation reporter, mRNA readout. The procedure, abridged: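 HepG2 cells transiently transfected with multiplexed GAL4-UAS reporter units responsive to chimeric NR-GAL4 proteins; compound exposure 24 h. Reporter mRNA quantified by RT-PCR, 6-FAM labelling, HpaI digestion and capillary electrophoresis; gain of signal versus DMSO baseline.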
Chain of Hepatocyte nuclear factor 4-alpha (Homo sapiens) (P41235 whole entry, looked up, the tested form may be a part): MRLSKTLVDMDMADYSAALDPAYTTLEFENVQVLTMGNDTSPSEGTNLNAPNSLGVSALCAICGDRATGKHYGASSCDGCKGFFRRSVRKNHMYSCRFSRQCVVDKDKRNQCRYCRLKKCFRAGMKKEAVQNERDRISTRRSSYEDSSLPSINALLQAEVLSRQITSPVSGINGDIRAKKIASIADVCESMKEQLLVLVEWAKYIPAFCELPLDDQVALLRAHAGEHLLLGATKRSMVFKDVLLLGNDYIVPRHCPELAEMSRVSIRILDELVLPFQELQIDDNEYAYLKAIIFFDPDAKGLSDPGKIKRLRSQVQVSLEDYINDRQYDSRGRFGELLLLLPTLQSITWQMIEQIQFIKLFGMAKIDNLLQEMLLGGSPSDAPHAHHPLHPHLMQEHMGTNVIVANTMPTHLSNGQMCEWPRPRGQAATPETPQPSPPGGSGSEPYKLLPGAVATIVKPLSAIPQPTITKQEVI

The nature of assay [16]: ATG_M_06_TRANS: Attagene TRANS-FACTORIAL HepG2 Assay for M06 Transcription Factor (Internal Marker) (AID 2282983; active means hit-call score of the fitted dose curve at least 0.9, where 1 is the maximum). The note with it: HepG2 Attagene TRANS M06 internal marker reporter. In a few lines: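 Measured by capillary electrophoresis of fluorescently labelled RT-PCR products, this endpoint reflects reporter mRNA in HepG2 cells harbouring exogenous NR-GAL4 reporter constructs after 24 h exposure, with DMSO as baseline.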

Chain of Bile acid receptor (Homo sapiens) (Q96RI1 whole entry, looked up, the tested form may be a part): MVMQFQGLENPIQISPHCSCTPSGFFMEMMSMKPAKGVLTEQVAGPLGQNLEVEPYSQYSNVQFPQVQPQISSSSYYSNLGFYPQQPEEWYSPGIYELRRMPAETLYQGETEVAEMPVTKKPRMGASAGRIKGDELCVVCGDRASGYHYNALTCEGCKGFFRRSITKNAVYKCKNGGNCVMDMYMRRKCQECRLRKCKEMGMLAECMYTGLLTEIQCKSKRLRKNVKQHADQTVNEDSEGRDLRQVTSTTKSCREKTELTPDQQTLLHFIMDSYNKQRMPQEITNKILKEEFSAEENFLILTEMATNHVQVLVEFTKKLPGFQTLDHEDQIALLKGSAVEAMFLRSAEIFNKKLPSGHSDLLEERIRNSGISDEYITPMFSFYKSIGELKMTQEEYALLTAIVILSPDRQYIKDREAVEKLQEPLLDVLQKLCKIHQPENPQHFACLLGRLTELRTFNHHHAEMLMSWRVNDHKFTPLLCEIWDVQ
Chain of Myc proto-oncogene protein (Homo sapiens) (P01106 whole entry, looked up): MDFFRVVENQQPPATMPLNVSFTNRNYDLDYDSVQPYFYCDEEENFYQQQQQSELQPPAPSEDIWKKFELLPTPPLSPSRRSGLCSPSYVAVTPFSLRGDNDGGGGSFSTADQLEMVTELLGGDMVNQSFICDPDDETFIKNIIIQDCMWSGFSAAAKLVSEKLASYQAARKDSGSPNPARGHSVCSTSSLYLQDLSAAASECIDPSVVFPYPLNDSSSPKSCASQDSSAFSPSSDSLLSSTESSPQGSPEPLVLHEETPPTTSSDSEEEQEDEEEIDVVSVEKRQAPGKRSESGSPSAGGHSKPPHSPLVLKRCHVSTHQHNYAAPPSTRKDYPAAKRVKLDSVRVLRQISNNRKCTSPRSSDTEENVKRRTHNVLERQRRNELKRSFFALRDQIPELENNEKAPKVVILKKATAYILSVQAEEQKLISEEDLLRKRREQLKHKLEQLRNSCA
Chain of Oxysterols receptor LXR-beta (Homo sapiens) (P55055 whole entry, looked up, the tested form may be a part): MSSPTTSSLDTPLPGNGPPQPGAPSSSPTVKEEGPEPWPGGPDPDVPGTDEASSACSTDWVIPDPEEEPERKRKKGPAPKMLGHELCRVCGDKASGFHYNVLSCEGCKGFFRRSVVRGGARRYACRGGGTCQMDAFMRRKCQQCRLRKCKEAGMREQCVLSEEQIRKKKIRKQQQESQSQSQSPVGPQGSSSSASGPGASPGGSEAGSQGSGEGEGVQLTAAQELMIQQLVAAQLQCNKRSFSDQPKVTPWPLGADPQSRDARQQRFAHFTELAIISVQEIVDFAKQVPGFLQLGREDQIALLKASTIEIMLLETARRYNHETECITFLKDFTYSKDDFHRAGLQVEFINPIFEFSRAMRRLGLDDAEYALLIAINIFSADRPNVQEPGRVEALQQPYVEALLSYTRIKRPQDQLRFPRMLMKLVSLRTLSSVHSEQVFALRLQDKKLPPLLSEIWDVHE
Chain of Cellular tumor antigen p53 (Homo sapiens) (P04637 whole entry, looked up): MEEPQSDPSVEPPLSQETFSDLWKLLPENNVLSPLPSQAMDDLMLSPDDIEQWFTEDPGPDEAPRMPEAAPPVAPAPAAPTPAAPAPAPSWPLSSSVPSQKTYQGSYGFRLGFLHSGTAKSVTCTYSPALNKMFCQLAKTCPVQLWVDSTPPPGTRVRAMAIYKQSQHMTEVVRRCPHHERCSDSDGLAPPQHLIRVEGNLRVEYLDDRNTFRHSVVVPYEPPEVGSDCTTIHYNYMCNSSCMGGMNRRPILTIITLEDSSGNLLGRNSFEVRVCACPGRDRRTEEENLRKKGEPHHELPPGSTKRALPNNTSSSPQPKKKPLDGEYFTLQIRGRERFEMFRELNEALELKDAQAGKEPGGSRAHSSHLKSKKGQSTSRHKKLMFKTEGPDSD
Chain of Glucocorticoid receptor (Homo sapiens) (P04150 whole entry, looked up, the tested form may be a part): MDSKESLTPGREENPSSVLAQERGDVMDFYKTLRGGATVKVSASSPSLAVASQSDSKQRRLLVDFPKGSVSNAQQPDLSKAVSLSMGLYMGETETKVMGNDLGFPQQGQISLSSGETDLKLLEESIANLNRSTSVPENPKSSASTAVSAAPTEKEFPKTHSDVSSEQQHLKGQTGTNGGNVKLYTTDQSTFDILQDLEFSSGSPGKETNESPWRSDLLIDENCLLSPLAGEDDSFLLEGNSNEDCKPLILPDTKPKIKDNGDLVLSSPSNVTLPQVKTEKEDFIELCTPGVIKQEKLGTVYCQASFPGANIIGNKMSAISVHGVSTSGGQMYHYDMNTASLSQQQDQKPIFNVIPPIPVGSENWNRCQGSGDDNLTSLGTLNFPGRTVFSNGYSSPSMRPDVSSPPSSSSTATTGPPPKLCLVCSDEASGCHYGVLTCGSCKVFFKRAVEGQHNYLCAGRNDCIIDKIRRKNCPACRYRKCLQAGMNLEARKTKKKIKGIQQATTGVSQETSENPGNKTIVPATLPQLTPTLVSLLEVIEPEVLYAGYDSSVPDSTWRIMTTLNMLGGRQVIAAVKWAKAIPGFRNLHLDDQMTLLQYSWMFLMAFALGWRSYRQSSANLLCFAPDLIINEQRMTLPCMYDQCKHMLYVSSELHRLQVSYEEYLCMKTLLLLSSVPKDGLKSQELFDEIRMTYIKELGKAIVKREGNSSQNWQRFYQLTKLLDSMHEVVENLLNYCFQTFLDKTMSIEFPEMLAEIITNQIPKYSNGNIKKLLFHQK
Chain of Transcriptional activator Myb (Homo sapiens) (P10242 whole entry, looked up): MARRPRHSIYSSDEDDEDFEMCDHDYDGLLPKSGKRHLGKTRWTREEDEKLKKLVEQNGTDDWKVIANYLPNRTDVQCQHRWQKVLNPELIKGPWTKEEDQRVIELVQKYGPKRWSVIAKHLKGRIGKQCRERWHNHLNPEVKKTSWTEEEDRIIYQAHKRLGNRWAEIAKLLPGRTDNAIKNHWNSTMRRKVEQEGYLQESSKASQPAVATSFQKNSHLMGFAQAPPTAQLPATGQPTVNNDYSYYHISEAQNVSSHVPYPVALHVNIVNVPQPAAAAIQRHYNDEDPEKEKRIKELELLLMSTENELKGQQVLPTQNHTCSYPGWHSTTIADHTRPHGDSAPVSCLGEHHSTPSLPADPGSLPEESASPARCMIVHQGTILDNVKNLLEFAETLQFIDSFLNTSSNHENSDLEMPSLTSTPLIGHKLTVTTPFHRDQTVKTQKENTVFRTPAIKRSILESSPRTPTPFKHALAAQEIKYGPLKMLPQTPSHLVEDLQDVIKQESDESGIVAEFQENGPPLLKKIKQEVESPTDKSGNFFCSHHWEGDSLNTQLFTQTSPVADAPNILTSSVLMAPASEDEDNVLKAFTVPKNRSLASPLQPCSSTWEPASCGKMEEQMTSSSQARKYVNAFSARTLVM

Consider `CC(=O)OCC=Cc1ccccc1`, for which the compound was classed as inactive in assay [1], in [2], in assay [3], in assay [4], in assay [5] and in [6]. The result in assay [7], in assay [8], in assay [9] and in assay [10] was inactive.
On to `CNC(=O)Oc1ccc2c(c1)[C@]1(C)CCN(C)[C@@H]1N2C`, for which the compound was classed as inactive in assay [1], in assay [2], in [3], in [5], in [6] and in assay [7]. Moreover, the call in assay [8], in assay [11], in assay [9] and in assay [10] was inactive. The AC50 in assay [12] was 100 µM (active).
Take `CCc1ccc(C=O)cc1`: the result in assay [1], in assay [13], in assay [14], in [15], in [16] and in assay [5] was inactive. The outcome in [6], in assay [7], in assay [8], in assay [11] and in assay [12] was inactive.
For the compound `CC(C)(CO)[N+](=O)[O-]`, the compound was classed as inactive in [1], in [13], in [15], in assay [3], in [4] and in assay [5]. In addition, the compound was classed as inactive in assay [6], in assay [7], in [8], in [12] and in [9].
Turning to `NC(=O)Nc1ccc(Cl)cc1`, the call in [1], in [13], in assay [15], in [3], in [5] and in [6] was inactive. Further, the call in assay [7], in assay [8], in assay [11], in [12], in [9] and in assay [10] was inactive.
Consider `Clc1ccc2c(c1)C(N1CCNCC1)=Nc1ccccc1O2`, for which the compound was called inactive in assay [1], in [14], in assay [15], in assay [16], in assay [3] and in [4]. Besides, the compound was called inactive in [5], in assay [6], in [7], in assay [8], in [11] and in assay [12]. The AC50 was 44.4 µM (active) in assay [13] and 47 µM (active) in assay [9].
Turning to `CC(C)=CCC[C@H](C)CC=O`, the compound was called inactive in assay [1], in assay [2], in [16], in assay [3], in assay [5] and in [7]. Also, the compound was classed as inactive in assay [8], in [12], in assay [9] and in [10].
In the case of `CC(O)C(C)O` (stereo not given), the compound was classed as inactive in assay [1], in assay [13], in assay [15], in assay [16], in [4] and in [5]. The outcome in assay [7], in [8], in [11], in assay [12], in assay [9] and in [10] was inactive.
In the case of `C[C@]12CC[C@H]3[C@@H](CCC4=CC(=O)CC[C@@]43C)[C@@H]1CC[C@@H]2C(=O)CO`, the AC50 in assay [1] is 6.33 µM (active). Further, the result in [13], in assay [14], in [16], in assay [3], in assay [5] and in assay [7] was inactive. The compound was called inactive in assay [8], in assay [11], in assay [12] and in [9].
On to `O=C(O)c1cccc(C(F)(F)F)c1`, for which the result in [1], in [13], in [14], in [15], in [16] and in assay [3] was inactive. Further, the compound was called inactive in assay [5], in [6], in assay [7], in assay [8], in assay [12] and in [10].
`CC(C)(C)NC(N)=O`: the result in assay [1], in assay [13], in assay [14], in assay [16], in assay [4] and in assay [5] was inactive. Moreover, the result in [7], in assay [8], in assay [11], in assay [12] and in [9] was inactive.

(Values after PubChem BioAssay (EPA / NIEHS).)
